In ChEMBL document CHEMBL3433997, “St. Jude Leishmania screening dataset” (2016):

Legend:
Assay type in all cases: functional
[1] = target: Solute carrier family 2, facilitated glucose transporter member 1 (Homo sapiens) (UniProt P11166); test: ST_JUDE_LEISH: Cytotoxicity at 2uM final concentration against transgenic Leishmania Mexicana promastigotes LmGLUT1 that are glucose transport deficient and complemented with the human glucose transporter GLUT1. Activity is measured by DNA content using SYBR green in vitro
Sequence of Solute carrier family 2, facilitated glucose transporter member 1 (Homo sapiens) (P11166 whole entry): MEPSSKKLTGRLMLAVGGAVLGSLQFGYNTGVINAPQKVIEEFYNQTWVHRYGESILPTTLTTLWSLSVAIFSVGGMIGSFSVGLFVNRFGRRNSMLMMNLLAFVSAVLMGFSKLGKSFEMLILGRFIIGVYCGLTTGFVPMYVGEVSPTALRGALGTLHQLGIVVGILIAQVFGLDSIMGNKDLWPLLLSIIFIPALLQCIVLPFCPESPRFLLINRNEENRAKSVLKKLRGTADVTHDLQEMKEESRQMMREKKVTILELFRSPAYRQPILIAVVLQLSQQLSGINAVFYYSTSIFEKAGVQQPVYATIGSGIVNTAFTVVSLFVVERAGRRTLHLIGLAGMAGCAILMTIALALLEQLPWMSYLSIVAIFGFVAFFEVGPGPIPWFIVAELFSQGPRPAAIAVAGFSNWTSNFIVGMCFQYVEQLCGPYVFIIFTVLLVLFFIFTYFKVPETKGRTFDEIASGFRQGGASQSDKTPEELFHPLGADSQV

[2] = target: Hexose transporter 1 (Plasmodium falciparum) (UniProt O97467); test: ST_JUDE_LEISH: Cytotoxicity at 2uM final concentration against transgenic Leishmania Mexicana promastigotes LmPfHT that are glucose transport deficient and complemented with the Plasmodium falciparum hexose transporter. Activity is measured by DNA content using SYBR green in vitro
[3] = target: Glucose transporter (Leishmania mexicana) (UniProt O61059); test: ST_JUDE_LEISH: Cytotoxicity at 2uM final concentration against transgenic Leishmania Mexicana promastigotes LmGT2 that are glucose transport deficient and complemented with the L. Mexicana glucose transporter 2. Activity is measured by DNA content using SYBR green in vitro

Row | SMILES | inhibition [1] | inhibition [2] | inhibition [3]
1 | COc1ccc(CNCc2ccc(F)cc2)cc1-c1ccc(S(=O)(=O)NCCN2CCCC2)cc1 | 7.44% | 6.73% | 5.24%
2 | COCCNCc1cccc(-c2ccc3c(Nc4ccc(Oc5cccnc5)cc4)ccnc3c2)c1 | 1.93% | 2.56% | 2.93%
3 | CCOc1cccc(C(=O)Nc2cccc(CN3CCCN(Cc4ccc(O)cc4)CC3)c2)c1 | 3.17% | 3.14% | 5.38%
4 | C=CC(C)C1OC(=O)c2cc(OC)cc(OC)c21 (centres undefined) | 92.2% | 89% | 86.8%
5 | NC1=NC(c2ccccc2)N(c2ccccc2)C(N)=N1 (centres undefined) | 1.99% | -4.07% | -0.58%
6 | COc1cc(NCC(C)CNCc2cn(Cc3ccccc3)c3ccccc23)nc2ccccc12 (centres undefined) | 3.78% | 6.19% | 6.44%
7 | COc1cccc(C(=O)Nc2ccc(Nc3nc(C)cc(N(C)C)n3)cc2)c1 | 12.8% | 9.13% | 7.09%
8 | CC(=O)C1=NN(c2ccc(C)cc2)C(c2cccs2)N1c1ccccc1 (centres undefined) | 2.5% | 2.74% | 2.11%
9 | COc1ccc2nccc([C@@H](O)CN3CCC(NCc4ccc5c(c4)nnn5C(C)C)CC3)c2c1 | 18.3% | 20.9% | 5%
10 | N#Cc1ccc(C=CC(=O)NC2CCC(CCN3CCc4ccc(-c5cnccn5)cc4CC3)CC2)cc1 (centres undefined) | 4.1% | 2.97% | 0.59%
11 | O=C(CN1CCC(NCc2cnc(-c3ccc(Cl)cc3)[nH]2)CC1)N1CCc2ccccc21 | -1.03% | 0.65% | 0.77%
12 | Cc1cc(N(CCO)CCCN2CCCCC2)nc(Nc2ccc(Cl)cc2)n1 | 1.77% | 1.35% | 2.41%
13 | Cc1cccc2nc(-c3cccc(-c4cccc(NC(=O)Nc5ccc(Cl)c(Cl)c5)c4)c3)[nH]c12 | -0.37% | -0.17% | -0.99%
14 | COC(=O)c1ccc(C2OC3(C(=O)c4ccccc4C3=O)C(OC)=C2Cl)cc1C(C)=O (centres undefined) | -2.44% | -0.79% | -0.7%
15 | CCOC(=O)/C(=N\OC(C(=O)OC(C)(C)C)c1ccccc1)c1csc(NC(c2ccccc2)(c2ccccc2)c2ccccc2)n1 (centres undefined) | 0.73% | 1.43% | 0.99%
16 | CCN(CCCN1CCCC1)c1cc(C)nc(Nc2ccc(Cl)cc2)n1 | 1.46% | 1.37% | -0.13%
17 | Cc1cccc2nc(-c3cccc(-c4cccc(NC(=O)C5CC(=O)Nc6ccccc65)c4)c3)[nH]c12 (centres undefined) | 4.88% | -1.8% | 5.82%

Row | SMILES | inhibition [1] | inhibition [2] | inhibition [3]
18 | COC(=O)C(Cc1ccccc1)NC(=O)NC1CCN(c2ccnc(Nc3ccc(F)cc3)n2)C1 (centres undefined) | 1.44% | 0.86% | 3.07%
19 | COc1ccccc1CCNc1nc(C)cc(N[C@@H](Cc2ccccc2)C(=O)NCCCOC(C)C)n1 | 3.06% | 3.2% | -0.1%
20 | O=C(Nc1ccc(C(F)(F)F)cc1)c1ccc(S(=O)(=O)NC2CCN(CC3CCCCC3)CC2)cc1 | 1.19% | 0.54% | -1.52%
21 | CC(C)C[C@H]1c2[nH]c3ccc(Cl)cc3c2CCN1C(=O)CCc1ccccc1 | 3.74% | 2.53% | -0.65%
22 | Cc1ccc2[nH]c(C)cc(=NN=Cc3ccccc3F)c2c1 | 13.5% | 12.6% | 8.78%
23 | COc1ccc(-c2csc(N(CCCN(C)C)C(=O)c3cc4c(C)nn(-c5ccccc5)c4s3)n2)cc1 | 0.66% | -0.63% | 2.84%
24 | CC(C)CNCc1ccc(OCc2cccc(COc3ccc(CNCC(C)C)cc3I)c2)c(I)c1 | 2.2% | 1.42% | 2.23%
25 | Cc1ccc(C(c2nnnn2C2CCCC2)N(Cc2ccco2)Cc2ccccc2Cl)cc1 (centres undefined) | 9.7% | 9.7% | 8.53%
26 | O=C(NCC1CCN(Cc2cccc(C(F)(F)F)c2)C1)c1cc(-c2cccc(F)c2)cs1 (centres undefined) | 5.58% | 5.35% | 5.45%
27 | COc1ccc(CNC2CCN(C)CC2)cc1-c1ccc(S(=O)(=O)NCc2cccnc2)s1 | -1.99% | 0.85% | 5.84%
28 | COc1c(C2=CCN(CCCCNC(=O)c3ccc(-c4ccc(C#N)cc4)cc3)CC2)ccc2c1CCCC2 | 0.4% | -0.52% | 0.06%
29 | Cc1cc(N2CCCC2)nc(Nc2ccc(NC(=O)CC(C)C)cc2)n1 | 1% | 3.11% | 2.23%
30 | CC(=O)N(C)C1CCN(Cc2ccc(-c3cccc(-c4nc5cc(F)ccc5[nH]4)c3)cc2)C1 (centres undefined) | 1.27% | -0.26% | 1.68%
31 | CC(=O)Nc1nc(C(=O)Nc2ccc(-c3cccc(-c4nc5ccccc5[nH]4)c3)cc2)cs1 | 1.93% | 2.85% | 0.42%
32 | CN(CCO)Cc1ccc(-c2ccc(NS(=O)(=O)c3cccc4cccnc34)cc2)cc1 | 75.1% | 81.8% | 80.8%
33 | O=C(Nc1ccc(N2CCN(c3ncccc3C(F)(F)F)CC2)nc1)c1cccs1 | 2.6% | 3.03% | 0.38%
